Measurements as given in PubChem BioAssay (NCATS).
Values joined by “and” are separate entries in the source; they are usually repeats but may differ in a detail not shown here. Identical values can stand only once. Results filed as inconclusive are left out. Active and inactive are the calls of the source. Unless noted, the call rests on the fitted dose curve.

Assay: Validation of Assay for Modulators of Lamin A Splicing (AID 1459; active means well fitted curve in the direction sought with a large enough effect in the signal ratio; the % refers to the signal ratio;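 further: cells exposed to compound for two days before reading; 0% is about no effect; ratio rise marks activators and ratio drop marks inhibitors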)
Conditions: Lamin A splicing dual RFP/GFP fluorescence reporter; series mostly up to 9.22 µM
Summary of the method: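 Readout: ratio of GFP (500-530 nm) to RFP (575-640 nm) total object intensity by 488 nm laser-scanning cytometry after 48 hrs. Cells were HeLa S3 clones carrying lamin A-EGFP minigene plus DsRed2 viability reporter; vehicle 0.5% DMSO final.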

Row | SMILES | outcome
1 | CCC(C)N(C)C(=O)c1cc2ccccc2c(-c2ccccc2Cl)n1 (centres undefined) | inactive
2 | N[C@@H]1CONC1=O | inactive
3 | Cc1ccc(N(CC2=NCCN2)c2cccc(O)c2)cc1 | inactive
4 | NCCc1ccc(O)c(O)c1 | inactive
5 | NS(=O)(=O)c1cc2c(cc1Cl)NC=NS2(=O)=O | inactive
6 | CCCCNc1cc(C(=O)O)cc(S(N)(=O)=O)c1Oc1ccccc1 | inactive
7 | CC(=O)Oc1ccccc1C(=O)O | inactive
8 | CCOC(=O)C1=C[C@]2(CC)CCCN3CCc4c(n1c1ccccc41)[C@@H]32 | inactive
9 | Nc1ccc(S(=O)(=O)Nc2ccnn2-c2ccccc2)cc1 | inactive
10 | NCCCC(N)(C(=O)O)C(F)F (centres undefined) | inactive
11 | NC[C@H](O)c1ccc(O)c(O)c1 | inactive
12 | Cc1oncc1C(=O)Nc1ccc(C(F)(F)F)cc1 | inactive
13 | CCN(CC)CCCC(C)Nc1ccnc2cc(Cl)ccc12 (centres undefined) | inactive
14 | Cc1cnc(NC(=O)C2=C(O)c3ccccc3S(=O)(=O)N2C)s1 | inactive
15 | N=c1nc(N2CCCCC2)cc(N)n1O | inactive
16 | O=C1CCC(N2C(=O)c3ccccc3C2=O)C(=O)N1 (centres undefined) | inactive

Assay: qHTS Assay for Lipid Storage Modulators (AID 1519); on activity change, negative = inhibition: on the % scale 0 is the no-effect control and ±100 the full control effect
Conditions: Drosophila S3 cells, BODIPY lipid droplet/cell ratio, laser cytometry; at 25.7 µM (top of the series); cells loaded with oleic acid
Summary of the method: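 Cells seeded at 5,000 per well were treated with compounds over a concentration series and loaded with oleic acid (400 uM, as added). Lipid droplet fluorescence (488 nm excitation, 500-530 nm channel) was read by laser-scanning cytometry and normalized to 20 uM Triacsin C.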

Row | SMILES | activity change, negative = inhibition
17 | N#Cc1ccc(C(c2ccc(C#N)cc2)n2cncn2)cc1 | 0.817% (inactive)
18 | N[C@@H]1CONC1=O | -1.13% (inactive) and 2.32% (inactive)
19 | Cc1ccc(N(CC2=NCCN2)c2cccc(O)c2)cc1 | 1.77% (inactive)
20 | Clc1cccc(Cl)c1NC1=NCCN1 | -3.52% (inactive)
21 | NS(=O)(=O)c1cc2c(cc1Cl)NC=NS2(=O)=O | -2.79% (inactive)
22 | CCCCNc1cc(C(=O)O)cc(S(N)(=O)=O)c1Oc1ccccc1 | 0.496% (inactive)
23 | Nc1ccc(S(=O)(=O)Nc2ccnn2-c2ccccc2)cc1 | -1.01% (inactive)
24 | Cc1[nH]c(=O)c(C#N)cc1-c1ccncc1 | 2.58% (inactive)
25 | Cc1oncc1C(=O)Nc1ccc(C(F)(F)F)cc1 | 0.243% (inactive)
26 | COc1ccc2nc(S(=O)Cc3ncc(C)c(OC)c3C)[nH]c2c1 (centres undefined) | -4.82% (inactive)
27 | Cn1cnc([N+](=O)[O-])c1Sc1ncnc2nc[nH]c12 | -1.38% (inactive)
28 | NNCCc1ccccc1 | 1.11% (inactive)
29 | Nc1nc2ccc(OC(F)(F)F)cc2s1 | -1.29% (inactive)
30 | N=c1nc(N2CCCCC2)cc(N)n1O | 0.0649% (inactive)

Same assay, conditions: Drosophila S3 cells, BODIPY lipid droplet/cell ratio, laser cytometry; at 57.5 µM (top of the series); cells loaded with oleic acid

Row | SMILES | activity change, negative = inhibition
31 | N[C@@H]1CONC1=O | 0.855% (inactive)
32 | Cc1ccc(N(CC2=NCCN2)c2cccc(O)c2)cc1 | 11.7% (inactive) and 0.54% (inactive)
33 | NCCc1ccc(O)c(O)c1 | 6.86% (inactive) and 6.19% (inactive) and 1.49% (inactive)
34 | Clc1cccc(Cl)c1NC1=NCCN1 | 4.4% (inactive) and 1.2% (inactive)
35 | NS(=O)(=O)c1cc2c(cc1Cl)NC=NS2(=O)=O | 7.25% (inactive) and -0.143% (inactive)
36 | O=C(O)COCCN1CCN(C(c2ccccc2)c2ccc(Cl)cc2)CC1 (centres undefined) | 5.98% (inactive)
37 | CCCCNc1cc(C(=O)O)cc(S(N)(=O)=O)c1Oc1ccccc1 | 9.35% (inactive) and 0.368% (inactive)
38 | CC(=O)Oc1ccccc1C(=O)O | 4.32% (inactive)
39 | CCOC(=O)C1=C[C@]2(CC)CCCN3CCc4c(n1c1ccccc41)[C@@H]32 | -17.2% (inactive)
40 | Nc1ccc(S(=O)(=O)Nc2ccnn2-c2ccccc2)cc1 | 14.1% (inactive)
41 | Cc1[nH]c(=O)c(C#N)cc1-c1ccncc1 | -0.858% (inactive)
42 | NC[C@H](O)c1ccc(O)c(O)c1 | 0.534% (inactive)
43 | Cc1oncc1C(=O)Nc1ccc(C(F)(F)F)cc1 | 13.4% (inactive) and -0.067% (inactive)
44 | CCN(CC)CCCC(C)Nc1ccnc2cc(Cl)ccc12 (centres undefined) | 4.83% (inactive)
45 | CCCc1nc2c(C)cc(-c3nc4ccccc4n3C)cc2n1Cc1ccc(-c2ccccc2C(=O)O)cc1 | -11.9% (inactive)
46 | CCCc1nn(C)c2c(=O)[nH]c(-c3cc(S(=O)(=O)N4CCN(C)CC4)ccc3OCC)nc12 | 9.83% (inactive)
47 | Cn1cnc([N+](=O)[O-])c1Sc1ncnc2nc[nH]c12 | 0.323% (inactive) and -0.298% (inactive)
48 | NNCCc1ccccc1 | 11.9% (inactive)
49 | Nc1nc2ccc(OC(F)(F)F)cc2s1 | 1.85% (inactive)
50 | N=c1nc(N2CCCCC2)cc(N)n1O | 3.81% (inactive) and 8.57% (inactive)
51 | O=C1CCC(N2C(=O)c3ccccc3C2=O)C(=O)N1 (centres undefined) | 4.49% (inactive) and -2.08% (inactive)

Same assay, conditions: Drosophila S3 cells, BODIPY lipid droplet/cell ratio, laser cytometry; measured here: cell count channel max response; cells loaded with oleic acid

Row | SMILES | max response
52 | N#Cc1ccc(C(c2ccc(C#N)cc2)n2cncn2)cc1 | -19.8%
53 | N[C@@H]1CONC1=O | -10.2% and -6.54% and 0.81%
54 | Cc1ccc(N(CC2=NCCN2)c2cccc(O)c2)cc1 | -12.1% and 5.79% and 62.4%
55 | NCCc1ccc(O)c(O)c1 | 7.38% and 3.94% and -27.9%
56 | Clc1cccc(Cl)c1NC1=NCCN1 | 3.68% and -5.77% and -17.1%
57 | NS(=O)(=O)c1cc2c(cc1Cl)NC=NS2(=O)=O | 3.82% and 7.17% and -12.5%
58 | O=C(O)COCCN1CCN(C(c2ccccc2)c2ccc(Cl)cc2)CC1 (centres undefined) | 4.08%
59 | CCCCNc1cc(C(=O)O)cc(S(N)(=O)=O)c1Oc1ccccc1 | 0.765% and 10.7% and -18.8%
60 | CC(=O)Oc1ccccc1C(=O)O | 19.3%
61 | CCOC(=O)C1=C[C@]2(CC)CCCN3CCc4c(n1c1ccccc41)[C@@H]32 | -25.8%
62 | Nc1ccc(S(=O)(=O)Nc2ccnn2-c2ccccc2)cc1 | -3.22% and 11.1%
63 | Cc1[nH]c(=O)c(C#N)cc1-c1ccncc1 | -8.19% and -12.8%
64 | NC[C@H](O)c1ccc(O)c(O)c1 | -22.5%
65 | Cc1oncc1C(=O)Nc1ccc(C(F)(F)F)cc1 | -14.5% and 1.19% and -29.1%
66 | CCN(CC)CCCC(C)Nc1ccnc2cc(Cl)ccc12 (centres undefined) | 12.7%
67 | COc1ccc2nc(S(=O)Cc3ncc(C)c(OC)c3C)[nH]c2c1 (centres undefined) | 6.97%
68 | CCCc1nc2c(C)cc(-c3nc4ccccc4n3C)cc2n1Cc1ccc(-c2ccccc2C(=O)O)cc1 | -6.13%
69 | CCCc1nn(C)c2c(=O)[nH]c(-c3cc(S(=O)(=O)N4CCN(C)CC4)ccc3OCC)nc12 | 12.2%
70 | Cn1cnc([N+](=O)[O-])c1Sc1ncnc2nc[nH]c12 | 0.534% and 6.17% and -33.4%
71 | NNCCc1ccccc1 | 3.17% and -11.1%
72 | Nc1nc2ccc(OC(F)(F)F)cc2s1 | -7.42% and -26.5%
73 | N=c1nc(N2CCCCC2)cc(N)n1O | -1.22% and 19% and 16.9%
74 | O=C1CCC(N2C(=O)c3ccccc3C2=O)C(=O)N1 (centres undefined) | 6.67% and -27.8%
